About 7,900 targets were measured; listed, in parts, are those with a hit and a random draw of the rest. About 0.6% of all pairs of compound and target were hits.
What was measured:
Assay in all cases: log2 fold change, soluble protein after heating vs DMSO (PISA); higher = thermal stabilisation; K562 cells, 10 uM, 30 min; active = over 0.2 and 3.5 SD of the protein, either way, in both replicates (recomputed)
volasertib = compound: CC[C@@H]1C(=O)N(C)c2cnc(Nc3ccc(C(=O)N[C@H]4CC[C@H](N5CCN(CC6CC6)CC5)CC4)cc3OC)nc2N1C(C)C [volasertib]
Method in brief: (§1)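 For each measurement, 10 μM compound was applied for 30 min to K562 cells at 2×10^6 cells/mL. Aliquots were heated for 3 min across 48°C-58°C, pooled, and extracted in PBS with 0.5% NP-40 at 4°C; the supernatant after 21,000xg for 90 min was soluble protein. This was quantified by TMTpro 16plex LC-MS/MS with channel sums equalised, and thermal stability was reported relative to control samples from duplicates, on a log2 fold-change scale.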

epoxomicin = compound: CC[C@H](C)[C@@H](C(=O)N[C@@H]([C@@H](C)O)C(=O)N[C@@H](CC(C)C)C(=O)[C@]1(CO1)C)NC(=O)[C@H]([C@@H](C)CC)N(C)C(=O)C [epoxomicin]
Method in brief: as §1

[1] = compound: CN(C)CC(=O)Nc1ccc2[nH]c(=O)c3ccccc3c2c1
Method in brief: as §1

[2] = compound: CN1C2=C(C3=C1C(=O)N(N=C3)CC4=CC(=CC=C4)N)SC(=C2)S(=O)C
Method in brief: as §1

saracatinib = compound: CN1CCN(CCOc2cc(OC3CCOCC3)c3c(Nc4c(Cl)ccc5c4OCO5)ncnc3c2)CC1 [saracatinib]
Method in brief: as §1

sotrastaurin = compound: CN1CCN(c2nc(C3=C(c4c[nH]c5ccccc45)C(=O)NC3=O)c3ccccc3n2)CC1 [sotrastaurin]
Method in brief: as §1

alvocidib = compound: CN1CC[C@H](c2c(O)cc(O)c3c(=O)cc(-c4ccccc4Cl)oc23)[C@H](O)C1 [alvocidib]
Method in brief: as §1

Tubastatin A = compound: CN1CCc2c(c3ccccc3n2Cc2ccc(C(=O)NO)cc2)C1 [Tubastatin A]
Method in brief: as §1

defactinib = compound: CNC(=O)c1ccc(Nc2ncc(C(F)(F)F)c(NCc3nccnc3N(C)S(C)(=O)=O)n2)cc1 [defactinib]
Method in brief: as §1

[3] = compound: CNc1nc(-c2ccc3c(N)n[nH]c3c2)cc(N2C[C@@H](C(=O)NC3CCCCC3)CC[C@H]2C)n1
Method in brief: as §1

[4] = compound: COC(=O)[C@H](CCSC)NC(=O)C1=C(C=C(C=C1)NC[C@H](CS)N)C2=CC=CC=C2
Method in brief: as §1

[5] = compound: CC[C@@H]1C(=O)N(C)c2cnc(Nc3ccc(C(=O)NC4CCN(C)CC4)cc3OC)nc2N1C1CCCC1
Method in brief: as §1

[6] = compound: CC[C@H](C)N1C=C(C2=C(C=C(C=C21)C3=CN=C(C=C3)N4CCNCC4)C(=O)NCC5=C(C=C(NC5=O)C)C)C
Method in brief: as §1

[7] = compound: CCn1c(C(=O)N(C2CC2)C2CC2)cc2c3c(ncn3C)c(Nc3cc(C)n(C)n3)nc21
Method in brief: as §1

[8] = compound: CCn1cc(-c2ccnc3[nH]c(-c4cccc(CN(C)C)c4)cc23)c(-c2ccc(NC(=O)N(C)C)cc2)n1
Method in brief: as §1

[9] = compound: CN1CCC(CNc2ccc3ncc(-c4cccc(OC(F)(F)F)c4)n3n2)CC1
Method in brief: as §1

[10] = compound: CNC(=O)C1=CC=CC=C1NC2=NC(=NC=C2Cl)NC3=C(C=C(C=C3)N4CCOCC4)OC
Method in brief: as §1

rucaparib = compound: CNCc1ccc(-c2[nH]c3cc(F)cc4c3c2CCNC4=O)cc1 [rucaparib]
Method in brief: as §1

encorafenib = compound: COC(=O)N[C@@H](C)CNc1nccc(-c2cn(C(C)C)nc2-c2cc(Cl)cc(NS(C)(=O)=O)c2F)n1 [encorafenib]
Method in brief: as §1

rosiglitazone = compound: CN(CCOC1=CC=C(C=C1)C[C@H]2C(=O)NC(=O)S2)C3=CC=CC=N3 (racemic) [rosiglitazone]
Method in brief: as §1

Measured: log2 fold change

DCP2 (UniProt Q8IU60)
inactive: volasertib -0.153 | epoxomicin -0.04 | [1] -0.069 | [2] 0.319 | saracatinib -0.053 | sotrastaurin -0.267 | alvocidib -0.047 | Tubastatin A 0.013 | defactinib 0.098 | [3] -0.153 | [4] 0.081

DHRS13 (UniProt Q6UX07)
inactive: [5] 0.157 | [6] 0.139 | [7] -0.135 | [8] -0.077 | [1] 0.225 | [2] 0.143 | [9] 0.098 | saracatinib -0.03 | sotrastaurin -0.17 | alvocidib -0.139 | Tubastatin A 0.105 | [10] 0.024 | defactinib -0.032 | rucaparib 0.188 | [3] 0.174 | encorafenib 0.021 | [4] -0.114

DDX11 (UniProt Q96FC9)
Chain of UniProt Q96FC9 (Q96FC9 whole entry, looked up): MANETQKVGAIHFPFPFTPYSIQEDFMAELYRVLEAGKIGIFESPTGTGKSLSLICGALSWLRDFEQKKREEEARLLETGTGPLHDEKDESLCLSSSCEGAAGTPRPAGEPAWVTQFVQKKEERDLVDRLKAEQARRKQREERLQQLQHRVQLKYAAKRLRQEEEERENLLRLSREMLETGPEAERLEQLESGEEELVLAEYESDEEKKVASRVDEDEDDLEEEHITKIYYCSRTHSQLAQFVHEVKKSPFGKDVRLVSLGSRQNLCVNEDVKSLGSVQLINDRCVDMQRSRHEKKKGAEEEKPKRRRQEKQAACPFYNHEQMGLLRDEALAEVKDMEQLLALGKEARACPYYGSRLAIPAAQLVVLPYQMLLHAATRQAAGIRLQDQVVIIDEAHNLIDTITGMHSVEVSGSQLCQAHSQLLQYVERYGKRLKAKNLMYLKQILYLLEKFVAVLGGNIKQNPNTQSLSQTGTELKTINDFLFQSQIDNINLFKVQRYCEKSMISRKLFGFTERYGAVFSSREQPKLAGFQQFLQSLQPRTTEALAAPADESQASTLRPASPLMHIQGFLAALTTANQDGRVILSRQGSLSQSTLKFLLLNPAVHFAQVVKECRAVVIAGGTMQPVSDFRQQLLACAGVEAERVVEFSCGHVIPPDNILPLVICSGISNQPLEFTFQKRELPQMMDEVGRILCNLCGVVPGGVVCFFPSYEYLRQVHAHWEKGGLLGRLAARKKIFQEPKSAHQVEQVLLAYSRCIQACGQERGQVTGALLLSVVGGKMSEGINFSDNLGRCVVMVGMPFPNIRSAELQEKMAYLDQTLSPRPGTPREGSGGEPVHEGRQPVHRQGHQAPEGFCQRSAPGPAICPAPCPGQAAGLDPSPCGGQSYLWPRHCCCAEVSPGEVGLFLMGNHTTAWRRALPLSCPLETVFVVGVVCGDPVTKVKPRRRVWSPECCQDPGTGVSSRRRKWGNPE
inactive: volasertib -0.084 | [6] 0.128 | epoxomicin 0.099 | [7] -0.018 | [1] 0.098 | rosiglitazone 0.052 | [2] -0.04 | saracatinib -0.016 | sotrastaurin -0.248 | Tubastatin A -0.034 | [10] -0.035 | defactinib -0.052 | [3] -0.005 | [4] 0.118

DLK1 (UniProt P80370)
inactive: epoxomicin 0.012 | [1] -0.016 | [2] 0.127 | saracatinib 0.021 | alvocidib 0.03 | defactinib -0.08 | rucaparib -0.023 | [3] -0.09 | encorafenib -0.032 | [4] 0.159
active: [5] 0.43

DOP1A (UniProt Q5JWR5)
inactive: epoxomicin 0.069 | [7] -0.067 | [1] 0.121 | rosiglitazone -0.026 | [10] -0.052 | defactinib 0.164 | [4] -0.083

FADS1 (UniProt F5GYH4)
inactive: [1] 0.026 | rosiglitazone 0.238 | Tubastatin A 0.123 | defactinib 0.06 | [4] 0.123

EDRF1 (UniProt Q3B7T1)
inactive: [5] 0.046 | epoxomicin 0.009 | [7] -0.089 | [8] -0.046 | rosiglitazone 0.004 | [2] 0.006 | [9] -0.014 | saracatinib 0.104 | sotrastaurin 0.012 | alvocidib -0.006 | [10] -0.111 | rucaparib 0.098 | [3] 0.07 | encorafenib 0.058

DHPS (UniProt M0R1T2)
inactive: rosiglitazone -0.057 | sotrastaurin -0.06

DDB1 isoform 2 (UniProt Q16531)
Chain of UniProt Q16531 (Q16531 whole entry, looked up): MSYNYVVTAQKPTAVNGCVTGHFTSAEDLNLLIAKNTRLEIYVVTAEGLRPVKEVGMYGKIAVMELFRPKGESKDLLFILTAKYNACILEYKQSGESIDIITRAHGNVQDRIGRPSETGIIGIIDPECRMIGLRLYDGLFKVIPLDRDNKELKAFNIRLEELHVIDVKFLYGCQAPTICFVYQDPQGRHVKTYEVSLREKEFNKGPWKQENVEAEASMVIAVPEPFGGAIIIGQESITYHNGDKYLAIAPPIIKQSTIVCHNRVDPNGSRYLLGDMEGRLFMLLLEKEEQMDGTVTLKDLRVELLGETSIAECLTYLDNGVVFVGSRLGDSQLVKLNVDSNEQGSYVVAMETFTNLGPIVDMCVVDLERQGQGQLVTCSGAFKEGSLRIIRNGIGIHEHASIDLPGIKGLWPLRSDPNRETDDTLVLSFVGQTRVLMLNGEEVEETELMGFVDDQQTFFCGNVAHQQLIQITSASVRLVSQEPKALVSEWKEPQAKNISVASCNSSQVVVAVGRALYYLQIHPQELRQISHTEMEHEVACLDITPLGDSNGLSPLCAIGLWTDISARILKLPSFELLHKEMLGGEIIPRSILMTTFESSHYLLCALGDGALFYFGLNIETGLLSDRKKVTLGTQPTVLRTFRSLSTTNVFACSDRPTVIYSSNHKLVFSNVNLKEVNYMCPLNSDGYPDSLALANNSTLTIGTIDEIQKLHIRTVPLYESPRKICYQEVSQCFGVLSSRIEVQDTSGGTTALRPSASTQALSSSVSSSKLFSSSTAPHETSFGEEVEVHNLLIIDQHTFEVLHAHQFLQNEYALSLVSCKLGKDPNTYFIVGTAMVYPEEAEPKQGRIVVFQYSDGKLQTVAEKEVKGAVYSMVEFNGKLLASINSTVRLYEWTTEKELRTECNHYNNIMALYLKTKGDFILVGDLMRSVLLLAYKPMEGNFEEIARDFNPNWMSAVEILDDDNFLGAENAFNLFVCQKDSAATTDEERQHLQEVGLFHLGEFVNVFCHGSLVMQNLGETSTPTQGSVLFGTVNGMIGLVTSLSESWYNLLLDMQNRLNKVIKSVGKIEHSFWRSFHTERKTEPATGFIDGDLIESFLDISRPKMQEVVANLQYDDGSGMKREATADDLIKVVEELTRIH
inactive: [5] 0.141 | epoxomicin -0.287 | [8] 0.235 | rosiglitazone 0.301 | [9] -0.041 | sotrastaurin 0.053 | rucaparib -0.067 | encorafenib -0.041

FAM117B (UniProt Q6P1L5)
inactive: [5] -0.054 | epoxomicin 0.021 | [7] -0.211 | [8] 0.012 | [1] 0.11 | [2] -0.072 | [9] 0.017 | saracatinib -0.004 | alvocidib -0.117 | Tubastatin A 0.084 | [10] -0.035 | defactinib -0.494 | rucaparib -0.013 | [3] -0.223 | encorafenib -0.092 | [4] -0.341

EHBP1 (UniProt Q8NDI1)
Chain of UniProt Q8NDI1 (Q8NDI1 whole entry, looked up): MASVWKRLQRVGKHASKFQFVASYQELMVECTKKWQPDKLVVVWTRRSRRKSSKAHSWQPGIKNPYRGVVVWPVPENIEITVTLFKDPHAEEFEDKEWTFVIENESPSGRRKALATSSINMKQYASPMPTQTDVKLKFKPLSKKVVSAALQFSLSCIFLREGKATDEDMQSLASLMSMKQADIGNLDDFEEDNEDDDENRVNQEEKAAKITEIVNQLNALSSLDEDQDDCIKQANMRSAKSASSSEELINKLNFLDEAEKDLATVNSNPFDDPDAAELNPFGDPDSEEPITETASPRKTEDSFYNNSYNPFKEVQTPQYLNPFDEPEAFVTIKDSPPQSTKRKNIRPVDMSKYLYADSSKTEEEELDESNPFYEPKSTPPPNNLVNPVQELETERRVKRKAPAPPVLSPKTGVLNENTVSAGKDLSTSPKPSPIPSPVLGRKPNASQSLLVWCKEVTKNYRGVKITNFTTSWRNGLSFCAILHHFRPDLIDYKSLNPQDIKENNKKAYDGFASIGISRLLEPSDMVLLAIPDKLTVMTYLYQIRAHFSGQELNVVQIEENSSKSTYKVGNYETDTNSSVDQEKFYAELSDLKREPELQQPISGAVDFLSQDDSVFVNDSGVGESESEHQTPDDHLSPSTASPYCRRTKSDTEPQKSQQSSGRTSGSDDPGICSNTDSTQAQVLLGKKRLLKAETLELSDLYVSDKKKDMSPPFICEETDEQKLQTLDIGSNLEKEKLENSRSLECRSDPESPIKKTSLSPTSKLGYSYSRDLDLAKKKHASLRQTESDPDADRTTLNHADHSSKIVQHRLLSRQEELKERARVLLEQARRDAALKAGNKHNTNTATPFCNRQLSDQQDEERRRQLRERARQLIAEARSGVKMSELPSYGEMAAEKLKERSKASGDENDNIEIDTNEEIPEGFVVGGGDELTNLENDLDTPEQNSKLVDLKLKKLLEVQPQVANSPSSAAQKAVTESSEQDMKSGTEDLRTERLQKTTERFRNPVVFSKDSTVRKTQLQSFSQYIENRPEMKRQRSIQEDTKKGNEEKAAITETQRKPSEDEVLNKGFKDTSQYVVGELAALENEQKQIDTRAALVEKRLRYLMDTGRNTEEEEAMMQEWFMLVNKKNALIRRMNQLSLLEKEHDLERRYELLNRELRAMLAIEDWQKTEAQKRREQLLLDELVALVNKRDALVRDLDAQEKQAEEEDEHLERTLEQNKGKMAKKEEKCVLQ
inactive: [5] -0.155 | [8] 0.011 | [9] 0.015 | alvocidib -0.085 | Tubastatin A 0.045 | rucaparib 0.135 | encorafenib -0.058

DNAH10 (UniProt Q8IVF4)
inactive: [5] 0.066 | [6] -0.146 | epoxomicin 0.072 | [7] -0.17 | [8] -0.183 | [1] -0.008 | rosiglitazone 0.031 | [2] 0 | [9] 0.006 | saracatinib -0.067 | sotrastaurin -0.06 | alvocidib 0.028 | Tubastatin A 0.191 | [10] -0.157 | defactinib 0.004 | rucaparib -0.044 | [3] 0.062 | encorafenib -0.06 | [4] -0.013

DNAJB1 (UniProt M0R128)
inactive: [1] -0.038 | rosiglitazone 0.223 | alvocidib 0.082 | Tubastatin A -0.058 | defactinib -0.073 | [4] 0.18

EPHB4 (UniProt P54760)
inactive: volasertib -0.302 | sotrastaurin -0.057

CTSS (UniProt P25774)
Chain of UniProt P25774 (P25774 whole entry, looked up): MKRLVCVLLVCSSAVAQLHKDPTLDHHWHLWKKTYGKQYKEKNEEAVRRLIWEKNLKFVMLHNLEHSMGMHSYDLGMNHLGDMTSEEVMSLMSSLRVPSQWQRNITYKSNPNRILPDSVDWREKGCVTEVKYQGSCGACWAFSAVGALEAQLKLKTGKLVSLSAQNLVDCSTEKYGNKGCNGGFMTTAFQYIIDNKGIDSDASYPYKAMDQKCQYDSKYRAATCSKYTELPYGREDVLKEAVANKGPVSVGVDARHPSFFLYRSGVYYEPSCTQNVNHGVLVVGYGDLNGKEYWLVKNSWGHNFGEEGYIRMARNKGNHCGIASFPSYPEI
inactive: [5] -0.027 | [8] 0.126 | [1] -0.021 | [2] 0.051 | [9] -0.034 | sotrastaurin 0.051 | alvocidib -0.039 | Tubastatin A -0.084 | defactinib 0.074 | rucaparib 0.258 | [3] 0.134 | encorafenib -0.074 | [4] -0.012
active: saracatinib 0.478

DCAF12 (UniProt Q5T6F0)
Chain of UniProt Q5T6F0 (Q5T6F0 whole entry, looked up): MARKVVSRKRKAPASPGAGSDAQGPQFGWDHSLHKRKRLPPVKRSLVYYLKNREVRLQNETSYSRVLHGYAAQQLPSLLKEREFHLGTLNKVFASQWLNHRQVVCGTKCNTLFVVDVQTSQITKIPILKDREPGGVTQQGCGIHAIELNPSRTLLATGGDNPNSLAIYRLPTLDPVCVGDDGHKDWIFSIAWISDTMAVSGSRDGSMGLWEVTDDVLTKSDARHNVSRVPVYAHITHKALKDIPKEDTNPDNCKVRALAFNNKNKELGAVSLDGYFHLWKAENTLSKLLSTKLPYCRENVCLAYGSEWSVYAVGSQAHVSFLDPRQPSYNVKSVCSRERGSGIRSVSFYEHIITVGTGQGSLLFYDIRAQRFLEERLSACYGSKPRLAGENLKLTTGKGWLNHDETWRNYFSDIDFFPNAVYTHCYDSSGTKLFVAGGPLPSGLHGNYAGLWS
inactive: [5] -0.132 | [8] -0.141 | [9] 0.197 | sotrastaurin 0.058 | rucaparib 0.199 | encorafenib 0.112

DNAL1 (UniProt Q4LDG9)
Chain of UniProt Q4LDG9 (Q4LDG9 whole entry, looked up): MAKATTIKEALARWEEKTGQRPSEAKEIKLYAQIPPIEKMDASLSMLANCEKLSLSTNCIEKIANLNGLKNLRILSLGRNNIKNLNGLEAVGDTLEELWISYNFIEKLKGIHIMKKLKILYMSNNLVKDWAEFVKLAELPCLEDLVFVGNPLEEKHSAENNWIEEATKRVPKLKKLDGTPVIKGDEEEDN
inactive: epoxomicin 0.082 | [1] 0.103 | rosiglitazone -0.683 | [2] -0.256 | saracatinib -0.081 | alvocidib -0.121 | defactinib -0.14 | [3] 0.062 | [4] -0.13

DDX46, A0A0C4DG89
inactive: [6] -0.074 | epoxomicin 0.155

FAM135A (UniProt Q9P2D6)
inactive: [6] -0.068 | epoxomicin -0.088 | [7] 0.009 | [1] 0.079 | sotrastaurin -0.192 | [10] 0.004 | defactinib -0.131 | [4] 0.003

EPHX2 (UniProt E5RI53)
inactive: epoxomicin -0.199 | rosiglitazone -0.248

ERF (UniProt P50548)
Chain of UniProt P50548 (P50548 whole entry, looked up): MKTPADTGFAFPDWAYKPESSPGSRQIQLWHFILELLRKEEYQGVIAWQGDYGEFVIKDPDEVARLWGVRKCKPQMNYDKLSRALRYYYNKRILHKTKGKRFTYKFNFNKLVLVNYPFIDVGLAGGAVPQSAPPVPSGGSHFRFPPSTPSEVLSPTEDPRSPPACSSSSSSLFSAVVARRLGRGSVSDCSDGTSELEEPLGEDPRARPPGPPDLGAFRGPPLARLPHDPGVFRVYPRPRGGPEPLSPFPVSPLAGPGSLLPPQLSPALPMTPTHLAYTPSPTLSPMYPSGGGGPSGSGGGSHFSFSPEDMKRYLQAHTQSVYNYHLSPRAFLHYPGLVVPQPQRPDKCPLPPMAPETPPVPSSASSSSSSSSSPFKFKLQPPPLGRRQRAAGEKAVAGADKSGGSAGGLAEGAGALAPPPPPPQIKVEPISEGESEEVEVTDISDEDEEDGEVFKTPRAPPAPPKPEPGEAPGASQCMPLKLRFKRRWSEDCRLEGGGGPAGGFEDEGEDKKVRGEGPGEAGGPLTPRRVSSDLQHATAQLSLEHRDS
inactive: epoxomicin 0.068 | [7] 0.033 | [8] -0.052 | [9] 0.319 | sotrastaurin -0.058 | Tubastatin A 0.377 | [10] 0.069

DERPC (UniProt P0CG12)
active: [2] 0.519
inactive: [5] 0.127 | [6] -0.051 | [7] 0 | [8] 0.197 | [1] 0.053 | rosiglitazone 0.04 | [9] 0.025 | saracatinib -0.168 | [10] 0.08 | defactinib -0.153 | rucaparib -0.001 | [3] -0.071 | encorafenib -0.109 | [4] 0.063

EID1 (UniProt Q9Y6B2)
Chain of UniProt Q9Y6B2 (Q9Y6B2 whole entry, looked up): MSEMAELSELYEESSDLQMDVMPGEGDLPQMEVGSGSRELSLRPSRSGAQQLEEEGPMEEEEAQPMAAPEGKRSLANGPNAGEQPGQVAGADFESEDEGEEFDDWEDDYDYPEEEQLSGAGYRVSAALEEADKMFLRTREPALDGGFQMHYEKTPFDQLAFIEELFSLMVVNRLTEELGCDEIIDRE
inactive: volasertib 0.053 | [6] 0.172 | [7] 0.05 | [8] -0.104 | [9] -0.317 | sotrastaurin -0.049 | Tubastatin A 0.599 | [10] -0.111
active: epoxomicin 0.83

EGR1 (UniProt P18146)
active: defactinib -0.841
inactive: volasertib 0.085 | [6] 0.158 | epoxomicin 0.489 | [7] 0.113 | [8] 0.228 | [1] -0.241 | rosiglitazone 0.08 | [9] -0.56 | sotrastaurin -0.481 | alvocidib -0.604 | Tubastatin A 0.129 | [10] -0.147 | [4] 0.041

Source: the supplement of paper PMC10849652
